From PubChem BioAssay
This is a sample that favours compounds with a hit; in the whole collection about 1.1% have one here.
NCOA1 inh: SRC1 coactivator transcriptional activity inhibitors, primary screen, cell-based, luminescence. Nuclear receptor coactivator 1 (Homo sapiens), Q15788. HEK293 GAL4-SRC1 luciferase reporter. inhibition, % at 3.6 µM. hit rate 0.12% among 360,000. AID 588354, 2011;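 active = inhibition above the campaign mean plus 3 SD, with each screening campaign given its own cutoff, cut at about 60% in these data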;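 note: 0% = DMSO treated cells and 100% = gossypol at 36 µM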
LRH-1 inv ag: LRH-1 (NR5A2) inverse agonists, primary screen, cell-based, luminescence, HEK293T, StAR-luciferase reporter. Nuclear receptor subfamily 5 group A member 2 (Homo sapiens), O00482. hit rate 0.13% among 360,000. inhibition, % at 3.6 µM. LRH-1 transfected, 24 h. AID 602396, 2012;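 active = inhibition above the mean inhibition of all tested compounds plus 3 SD, cut at about 73% in these data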;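 note: 0% = DMSO wells and 100% = reporter-only cells lacking LRH-1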
GalR3 antag: GalR3 antagonists in HEK293 cells, primary screen, cell-based, fluorescence readout. Galanin receptor type 3 (Homo sapiens), O60755. AID 651719, 2012. hit rate 0.44% among 360,000. HEK293 GalR3-CNG cAMP membrane potential fluorescence; galR3 body fused to GalR1 C-terminus. inhibition, % at 3 µM;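 active = inhibition above the screen-wide average plus 3 SD, cut at about 13% in these data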;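 note: forskolin and galanin both at EC90 stimulate the cells; cAMP rise reported by CNG channel membrane potential dye signal; 0% = forskolin plus galanin with DMSO and 100% = forskolin alone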
Target sequence (O60755 1-299 limits assumed): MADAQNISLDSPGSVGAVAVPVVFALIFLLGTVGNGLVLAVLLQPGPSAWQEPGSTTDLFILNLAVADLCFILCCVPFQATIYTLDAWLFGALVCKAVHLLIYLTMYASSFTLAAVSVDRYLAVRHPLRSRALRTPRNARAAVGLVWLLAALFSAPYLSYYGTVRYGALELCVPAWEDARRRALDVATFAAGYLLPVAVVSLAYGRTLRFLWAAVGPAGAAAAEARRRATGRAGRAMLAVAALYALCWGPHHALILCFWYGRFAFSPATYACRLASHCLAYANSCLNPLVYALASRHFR
NCOA3 inh: SRC3 coactivator transcriptional activity inhibitors, primary screen, cell-based, luminescence | Nuclear receptor coactivator 3 (Homo sapiens), Q9Y6Q9 | HEK293 GAL4-SRC3 luciferase reporter | inhibition, % at 3.6 µM | hit rate 0.17% among 360,000 | AID 588352, 2011;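 active = inhibition above a per-campaign cutoff, the mean of all compounds plus 3 SD, cut at about 60% in these data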;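 note: 0% = DMSO-treated cells and 100% = gossypol-treated cells at 36 µM; higher means less SRC3-driven luciferase light from the GAL4 reporter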
SRC2 inh: inhibition of GAL4-SRC2 driven luciferase reporter, primary screen, SRC2 inhibitor project, cell-based, luminescence; HEK293 GAL4-SRC2 luciferase reporter; inhibition, % at 9 µM; hit rate 0.17% among 370,000;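 active = inhibition above the mean inhibition of all tested compounds plus 3 SD, set per campaign, cut at about 52% in these data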;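 note: 0% = DMSO treated cells and 100% = cells given Gossypol at 36 µM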
COUP-TFII inh: NR2F2 transcriptional activity inhibitors, primary screen, cell-based, luciferase reporter, HEK293T, luminescence; HEK293T NGFI-A luciferase reporter; AID 686940, 2013; inhibition, % at 8.6 µM; hit rate 0.7% among 370,000;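 active = inhibition above a per-plate cutoff, mean inhibition of test wells between control levels plus 3 SD, cut at about 38% in these data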;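 note: cells cotransfected with COUP-TFII expression vector driving the NGFI-A reporter; 0% = median of COUP-TF2 test wells and 100% = reporter-only cells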
GalR3 antag conf: GalR3 antagonist hit confirmation, cell-based, fluorescence, triplicate; shares compounds with GalR3 antag; HEK293 GalR3 CNG cAMP biosensor, membrane potential fluorescence; galR3 fused to GalR1 carboxy tail; challenged with forskolin and galanin at EC90; hit rate 59% among 1,600; inhibition, % at 3 µM; AID 652245, 2013;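 active = inhibition above the primary screen's cutoff, the mean inhibition of all screened compounds plus 3 SD, cut at about 13% in these data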;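 note: 0% = forskolin plus galanin and 100% = forskolin alone with DMSO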
CNG parental: nonspecific cAMP agonists in parental HEK-CNG cells, counter-screen for GalR3 antagonist project, cell-based, fluorescence, high throughput | shares compounds with GalR3 antag | HEK293-CNG parental cells, cAMP membrane potential fluorescence; normalised: DMSO wells 0%, forskolin wells 100% | activation, % at 3 µM | hit rate 10% among 1,600 | AID 652268, 2013; in the data active = activation above about 1.3%
* marks the source's active call; other numbers are inactive results; . = not tested or not shown.

SMILES	NCOA1 inh	LRH-1 inv ag	GalR3 antag	NCOA3 inh	SRC2 inh	COUP-TFII inh	others
CCn1nc(CC(=O)Nc2ccc(-n3cnnn3)c(OC)c2)c2ccccc2c1=O	-15	0	17*	-9	1	-8	GalR3 antag conf=17*;CNG parental=0
CC(=O)N1c2cc(S(=O)(=O)N3CCN(c4ccccc4F)CC3)c(Br)cc2CC1C (stereo unspecified)	.	.	.	.	19	13
CCC(=O)N1CCc2cc(Br)c(S(=O)(=O)NCc3ccccc3OC)cc21	.	.	.	.	-27	0
CC(C)C(=O)NC(c1cccc([N+](=O)[O-])c1)c1c(O)ccc2ccccc12 (stereo unspecified)	-32	-22	16*	-17	-29	0	GalR3 antag conf=-5;CNG parental=1
CN[C@H]1C[C@H]2c3[nH]c4cccc(-c5ccc6c(c5)OCO6)c4c3CCN2C[C@H]1[C@H](C)O	.	.	.	.	-22	-9
CC(C)=CCC[C@@]1(C(=O)O)[C@@H]2C/C=C(\C)CC/C=C(\C)CC[C@H]1[C@]1(CC2)CO1	.	.	.	.	9	-2
Cc1ccc(NC(=O)CSc2ccccn2)cc1S(=O)(=O)N1CCOCC1	-3	5	-4	3	-18	13
Cc1ccc(C)c(C(=O)CN2C(=O)c3ccccc3S2(=O)=O)c1	-40	-31	1	-67	-19	-14
O=C(/C=C/c1ccncc1)c1ccc2c(c1)OCCO2	-2	19	-1	12	19	-16
COC(=O)c1cc(-c2cccc(OC(F)(F)F)c2)c(=O)n2c1CCC2	.	.	.	.	-5	-3
CCCc1[nH]nc2c1C(c1ccc(OC)c(CSC3=NCCS3)c1)C(C#N)=C(N)O2 (stereo unspecified)	-5	-3	20*	15	-5	8	GalR3 antag conf=3;CNG parental=1
N#CCC(=O)Nc1ccc(C(=O)OCC(=O)c2ccc3c(c2)NC(=O)CO3)cc1	2	20	13*	1	-4	-14	GalR3 antag conf=8;CNG parental=0
Cc1cccc(-c2cccc3c4c([nH]c23)[C@@H]2C[C@H](N(C)C(=S)Nc3ccc(C#N)cc3)[C@H]([C@H](C)O)CN2CC4)c1	.	.	.	.	-6	11
CC(C)CN1C(=O)[C@@]2(CC(=O)N(C)C2c2ccccc2)c2cc(-n3cc(CO)nn3)ccc21 (stereo partly specified)	.	.	.	.	6	-15
COc1cc(-c2nn3c(C4CCCCC4)nnc3s2)cc(OC)c1OC	9	23	18*	14	7	-16	GalR3 antag conf=8;CNG parental=0
COc1ccccc1Cc1c(-c2ccco2)nc2ccc(Cl)cn12	-24	-22	28*	-6	-22	-10	GalR3 antag conf=18*;CNG parental=0
COc1ccc(/C=C2\SC(=N)N(c3ccc(F)cc3)C2=O)cc1OC	-14	19	18*	8	2	-4	GalR3 antag conf=17*;CNG parental=1
COC(=O)[C@]12C[C@H](CC(=O)N3CCN(C(=O)C4CC4)CC3)C(=O)N(CCc3ccc(OC)c(OC)c3)C1=C[C@H](C(C)(C)C)O[C@@H]2C	.	.	.	.	7	6
CN1CCN(c2ccc(NC(=O)COc3ccccc3Cl)cc2)CC1	-16	2	3	6	-8	-14
Cc1ccccc1NC1=C/C(=N\S(=O)(=O)c2cccs2)c2ccccc2C1=O	80*	-3	-8	88*	-20	-4
CCCCCCN1C=CC(=C2C(=O)c3ccccc3C2=O)C=C1	-62	-68	-10	-1	-14	-24
Cc1ccc(S(=O)(=O)NC(=O)COc2ccccc2)cc1	5	-1	.	-1	-3	7	GalR3 antag conf=2;CNG parental=0
COCCNC(=O)C/C(C)=N/NC(=O)C(=O)NC1CCCCC1	-69	-1	13*	10	30	-13	GalR3 antag conf=2;CNG parental=0
CC(=O)OCC(=O)N1CCN(C(=O)C(=O)c2cccc(C(F)(F)F)c2)CC1	.	.	-5	.	-7	6
COc1ccc(OC)c(-c2nnc3n2N=C(c2ccc(OC)c(OC4CCCC4)c2)CS3)c1	16	24	1	8	25	-28
SMILES	NCOA1 inh	LRH-1 inv ag	GalR3 antag	NCOA3 inh	SRC2 inh	COUP-TFII inh	others
Cc1ccc(N2C(N)=C(C#N)C3(C(=O)N(C)c4ccccc43)C3=C2CC(C)(C)CC3=O)cc1Cl (stereo unspecified)	34	19	-6	21	-18	14
Cc1cccc(-c2cccc3c4c([nH]c23)[C@@H]2C[C@H](N(C)C(=O)Nc3ccccc3)[C@H]([C@H](C)O)CN2CC4)c1	.	.	.	.	10	-9
CC(C)(C)c1ccc(C(=O)NCCOc2ccccc2)cc1	18	-14	-5	11	-8	36
CCCN(CC(=O)Nc1ccc(Cl)cc1Cl)Cc1cc(=O)n2ccsc2n1	-36	-16	17*	9	-6	12	GalR3 antag conf=24*;CNG parental=0
CC(C)Cn1c(N)c(C(=O)CSc2ccccc2)c(=O)n(C)c1=O	0	-16	1	13	8	-2
COC(=O)COc1ccc(-c2ccccc2)cc1C=O	6	-10	17*	3	-11	-8	GalR3 antag conf=4;CNG parental=1
CCN(CC)CCOC(=O)/C=C/c1ccccc1	3	-7	1	4	-37	-8
CC(C)CCn1c(N2CCc3ccccc3C2)nc2c1c(=O)[nH]c(=O)n2C	0	0	15*	-15	-21	0	GalR3 antag conf=-1;CNG parental=0
COc1cc(/C=N/NC(=Nc2ccc(C)cc2)c2nc3ccccc3s2)ccc1O	84*	-14	-2	85*	25	28
CCC(=O)OCCNc1cc(Sc2nc3ccccc3[nH]2)c2nonc2c1[N+](=O)[O-]	9	2	35*	18	-1	8	GalR3 antag conf=32*;CNG parental=0
COc1ccc(Cc2c(O)nc(SCC(=O)NC34CC5CC(CC(C5)C3)C4)[nH]c2=O)cc1	-9	0	-3	-9	7	10	GalR3 antag conf=4;CNG parental=0
O=C(CSc1nnc(-c2ccco2)c(-c2ccco2)n1)c1ccccc1	-3	-22	13*	-22	-18	-14	GalR3 antag conf=2;CNG parental=0
COc1ccc(-c2cc(-c3nnc(SCC(=O)Nc4ccccc4-c4ccccc4)n3N)[nH]n2)cc1	.	.	.	.	-28	8
COc1ccc(C(CNc2ncnc3sccc23)N(C)C)cc1OC (stereo unspecified)	-22	15	-9	3	-21	-6
N#Cc1ccc(CSc2nnc(-c3cccnc3)n2-c2ccccc2)cc1	1	2	-8	10	9	19
